Source: the supplement of paper PMC6555819

How the values were obtained:
Assay in all cases: PBM binding z-score (relative to random genomic background probes); higher = stronger binding; sequences stand for … in GC…GCGATTGACAGCGTAGAATGAAGG
[1] = system: FXR:RXRa (NR concentration 270 nM, RXRa partner concentration 90 nM)
Outline: (§1)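 On custom Agilent 4×180K arrays, double-stranded probes with 34-nt variable regions carried direct-repeat seeds, single-nucleotide variants, half-site ablations or random human genomic background. Ligand-free nuclear receptor dimers were applied for 1 h, and binding was read with antibodies against each partner (one per run). Binding z-scores come from regression-normalized fluorescence, with the random background probes as reference.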

[2] = system: LXRa:RXRa (NR concentration 270 nM, RXRa partner concentration 90 nM)
Outline: as §1

[3] = system: LXRa homodimer (NR concentration 270 nM)
Outline: as §1

[4] = system: LXRb:RXRa (NR concentration 270 nM, RXRa partner concentration 90 nM)
Outline: as §1

[5] = system: LXRb homodimer (NR concentration 270 nM)
Outline: as §1

[6] = system: PPARa:RXRa (NR concentration 270 nM, RXRa partner concentration 90 nM)
Outline: as §1

[7] = system: PPARg:RXRa (NR concentration 180 nM, RXRa partner concentration 90 nM)
Outline: as §1

[8] = system: PPARg:RXRa 270nM:90nM, anti-RXR (NR concentration 270 nM, RXRa partner concentration 90 nM)
Outline: as §1

[9] = system: PPARg:RXRa 30nM:10nM, anti-RXR (NR concentration 30 nM, RXRa partner concentration 10 nM)
Outline: as §1

[10] = system: PPARg:RXRa 90nM:30nM, anti-RXR (NR concentration 90 nM, RXRa partner concentration 30 nM)
Outline: as §1

[11] = system: PPARg:RXRa DBDmut IVT, anti-RXR (DBD mutation: RXRa K156A/R161A, NR concentration 270 nM, RXRa partner concentration 90 nM)
Outline: as §1

[12] = system: PPARg:RXRa IVT, anti-PPARg (NR concentration 270 nM, RXRa partner concentration 90 nM)
Outline: as §1

[13] = system: PPARg DBDmut:RXRa IVT, anti-PPARg (DBD mutation: PPARg1 K132A/R137A, NR concentration 270 nM, RXRa partner concentration 90 nM)
Outline: as §1

[14] = system: PPARg DBDmut IVT, anti-PPARg (DBD mutation: PPARg1 K132A/R137A, NR concentration 270 nM)
Outline: as §1

[15] = system: PPARg homodimer (NR concentration 180 nM)
Outline: as §1

[16] = system: PXR:RXRa (NR concentration 270 nM, RXRa partner concentration 90 nM)
Outline: as §1

[17] = system: PXR homodimer (NR concentration 270 nM)
Outline: as §1

[18] = system: RARa:RXR (NR concentration 270 nM, RXRa partner concentration 90 nM)
Outline: as §1

[19] = system: RARa homodimer (NR concentration 270 nM)
Outline: as §1

[20] = system: RARb:RXRa (NR concentration 270 nM, RXRa partner concentration 90 nM)
Outline: as §1

Sequence	PBM binding z-score [1]	PBM binding z-score [2]	PBM binding z-score [3]	PBM binding z-score [4]	PBM binding z-score [5]	PBM binding z-score [6]	PBM binding z-score [7]	PBM binding z-score [8]	PBM binding z-score [9]	PBM binding z-score [10]	PBM binding z-score [11]	PBM binding z-score [12]	PBM binding z-score [13]	PBM binding z-score [14]	PBM binding z-score [15]	PBM binding z-score [16]	PBM binding z-score [17]	PBM binding z-score [18]	PBM binding z-score [19]	PBM binding z-score [20]
CTCGCAAGGTCGTGCTCAGGTGAGTATACCAAAC	2.12	1.71	-0.122	1.37	-0.498	2.81	0.423	1.04	-0.426	0.224	0.0828	0.996	-0.606	-0.427	0.113	1.76	-0.272	2.37	-0.702	2.47
TCGAGTAGGTTAGTCGGGCCATTCAGCCAACATA	-0.164	-0.373	-0.481	-0.437	-1.41	0.324	-0.134	0.911	0.94	0.798	1.97	1.9	-0.829	-1.18	-0.154	-0.339	-0.506	-0.314	-1	0.287
ACAAACAGGTGAGTGAAGGTAACTCAGCTGGACG	0.326	-0.0872	-0.278	-0.542	-0.3	0.367	0.682	0.103	0.0977	0.229	1.21	1.19	0.208	0.336	0.244	-0.255	-0.143	0.192	0.0567	0.585
CATACTAGGTCAAGGTCAAAGTCGGTTTGTGCCA	6.62	5.81	5.27	4.77	1.99	5.6	8.52	7.01	5.63	6.93	7.56	7.98	3.58	0.96	5.3	5.33	2.51	5.37	2.9	4.96
CCTCGGAGCACAGAAGGTCAGAGCTGTCCGCTTT	1.68	2.17	0.231	1.21	-0.905	1.97	-0.336	0.536	-1.06	-0.433	0.355	-0.108	-1.25	-1.67	1.34	1.87	0.017	2.1	-0.245	2.62
AGAATGAGGTTAAGATCCGGGAAACAGAATACAT	2.5	1.75	-0.0766	1.58	-0.277	3.26	2.03	1.97	0.812	1.72	2.97	2.71	1.45	0.576	0.097	0.953	0.0989	2	0.396	1.88
CTGAGTAGGTTATGGGGCATTCAGGCAACGGTGA	0.204	0.0795	0.0598	0.763	-0.118	2.8	4.62	5.02	3.08	5.01	4.73	4.47	0.603	-0.059	0.463	0.0232	0.0116	0.559	-0.472	0.942
GCTAGTTGGTCAGTAAAAGGTCACACACCGGTCG	3.43	4.13	4.61	3.79	0.823	4.31	3.03	4.23	2.21	4.37	1.12	2.86	-0.0862	0.91	4.27	4.95	1.3	5.91	3.23	4.19
TCCAGTAGGTTAGGGGCATTCAGAATGGCGTCGA	0.986	0.635	-0.245	1.19	-0.0601	1.72	1.87	3.55	2.86	3.05	3.35	2.67	-0.472	0.307	1.01	0.69	0.251	0.878	-0.317	1.22
TTACCAAGGTGAGCAGAGGTCGTTGATCCAACTC	1.14	1.86	-0.283	1.37	-0.627	2.38	2.17	2.89	0.857	2.68	0.947	2.49	-0.426	-0.173	0.497	4.23	-0.112	2.23	-0.99	1.99
ATCTCTAGGTAACAAGTTAAGTGAAAGAGAGGAC	0.803	0.557	0.231	0.236	0.69	1.55	2.23	3.1	1.59	2.7	3.26	2.85	1.87	1.54	0.926	0.289	0.574	0.842	0.894	0.723
GCTGCTAGGTCAGTTTGGTCAGCTAACGGGTACG	1.08	0.563	-0.212	0.437	0.134	0.943	0.183	0.678	-0.304	0.407	2.93	2	-0.859	-0.221	0.433	0.0587	-0.275	0.504	-0.322	3.1
TTACCAAGGTGAGCTGAGGTGGTTGATCCAACTC	-0.284	-0.505	-0.878	-0.761	-1.22	0.275	-0.0433	0.188	-0.313	0.186	0.594	1.48	-0.51	-0.991	-0.428	0.478	-0.709	1.53	-0.848	0.757
CGAACTAGGTCCGAACAGGACAGTGAAGGATGAT	-0.542	-0.905	-0.619	-1	-0.811	-1.03	0.576	-0.558	-0.414	-0.784	1.53	0.592	-1.02	-0.172	-1.32	-0.715	-0.581	-0.746	-0.281	-0.345
TTACCAAGGTGTAGGTCGTTGATCCCTCTGTAGA	0.674	1.15	0.0593	0.801	-0.638	0.814	-0.0136	1.68	0.61	1.52	-0.191	0.759	-0.595	0.0644	0.0452	0.444	-0.501	0.688	-0.329	0.379
CAAACTAGGTCTAGGTCAAAGTCGGTTTGTGCCA	1.86	2.04	1.3	1.73	0.0723	3.34	2.95	3.82	1.2	3.03	4.21	4.82	0.191	0.991	1.41	1.7	0.0565	2.06	-0.42	2.67
ACAGACAGGTTAGTGAAGGTAACTCAGCTGGACG	0.616	0.393	-0.196	-0.21	-0.3	0.259	0.68	0.049	-0.22	0.0314	0.174	0.407	0.284	0.465	0.573	-0.0921	-0.25	0.306	0.0654	0.755
TTACCAAGGTGAAGGTCCTTGATCCCTCTGTAGA	0.794	0.644	-0.31	1.04	-0.95	1.87	1.33	2.39	0.878	2.03	1.64	2.67	-0.58	-0.0809	-0.00432	0.544	-0.323	1.01	-0.146	1.75
TCTCGGAGGACACGAATGTCAGAGCTTTCCAGAG	0.579	-0.0398	-0.547	-0.175	-0.958	0.22	-0.0172	0.69	1.96	1.29	1.02	-0.236	-0.725	-1.02	-0.998	-0.181	-0.893	-0.129	-0.458	1.47
GGAACGAGGGCAAGTTGATAGCAGAGTTTGATGG	1.07	0.522	-0.269	0.278	-0.586	1.74	1.19	1.03	-0.0238	0.39	3.78	2.54	-0.0364	-0.551	0.361	0.937	0.84	0.145	-0.166	2.63
AGAATGAGGTTATTAAGATCAGGGGATTGCGGTC	1.52	1.31	0.0189	1.18	-0.0318	2.51	1.47	1.87	0.612	1.08	2.94	2.52	0.849	0.535	0.326	1.14	0.713	1.15	0.826	1.34
TCACGGAGGACACGAAAGGTCAGAGCTCGACATC	3.04	4.14	3.14	3.07	-0.784	3.5	1.48	2.62	2.28	2.43	1.84	1.63	-0.581	-0.261	2.1	4.03	0.408	4.8	1.27	4.28
ACTAGTTGGTCAGCTGAGGTCACACAGAATTCGG	3.75	3.32	2.31	3.64	0.768	3.8	1.87	2.46	0.831	1.73	1.48	3.02	0.452	0.375	2.18	5.36	1.87	4.56	0.455	3.72
TCATATAGGTAAACGCTAGGTGAAAGTCCGATCT	1.11	0.968	0.15	0.833	-0.0724	1.7	1.29	2.43	3.95	3.34	4.49	3.57	1.38	1.29	0.646	0.584	0.4	1.13	0.619	0.474
CCGACTCGGGCAAAGGTTACCATACTCAGTACGA	1.22	1.83	-0.0865	1.94	-0.792	4.45	8.25	8.33	7.28	9.75	1.5	4.06	-0.108	-0.188	2.32	2.01	-0.0786	3.12	0.537	2.04
AGTCGAAGTTCAGGACGAGGTAACGTAAAGCACG	1.05	1.05	-0.0607	0.485	-0.831	1.49	1.27	1.11	0.224	0.868	-0.408	0.263	-0.282	-0.353	0.469	1.19	0.0866	1.42	0.0687	2.41
TCTGCTAGGTCAACGAGGGTCAGCTAATCTGCTA	4.68	4.83	0.398	3.04	0.26	4.27	3.36	3.79	2.12	3.02	4.34	4.28	-0.294	-0.307	2.15	4.96	-0.4	4.03	-0.252	4.65
GCTGCTAGGTCTGGTTGGTCAGCTAACGGGTACG	-0.623	-0.65	-0.365	-0.912	-0.475	-0.774	-0.79	-0.447	-1.15	-0.815	-0.0168	-0.444	-1.29	-0.941	-0.461	-0.762	-0.661	-0.909	-0.893	0.00464
